# Measured values published in the supplement of paper PMC13172266.
# Legend:
# Assay in all cases: cell proliferation relative to vehicle (% of vehicle); higher = less growth inhibition
# Details in all cases: 72 h
# [1] = tested on: U2932 TK216-resistant clone 2
# How it was run: (§1)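 Parental U2932 cells (ABC-DLBCL) and two clones made resistant to an ETS-targeting agent by almost a year of repeated exposure were treated for 72 h with 348 targeted inhibitors at 500 nM or 50 nM. MTT was then applied for 4 h, the reaction was stopped with 25% SDS, and absorbance was measured on a Cytation 3. Values express proliferation as percent of proliferating cells compared with DMSO vehicle.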
# [2] = tested on: U2932 TK216-resistant clone 3
# How it was run: as §1
# U2932 parental = tested on: U2932 parental
# How it was run: as §1
Compound,cell proliferation ([1]; 50 nM),cell proliferation ([1]; 500 nM),cell proliferation ([2]; 50 nM),cell proliferation ([2]; 500 nM),cell proliferation (U2932 parental; 50 nM),cell proliferation (U2932 parental; 500 nM)
C[C@H](Nc1ncnc2nc[nH]c12)c1cc2cccc(Cl)c2c(=O)n1-c1ccccc1,103,92.2,95.6,94.3,106,108
COc1cc(Nc2ncc(F)c(Nc3ccc4c(n3)N(COP(=O)(O)O)C(=O)C(C)(C)O4)n2)cc(OC)c1OC [Fostamatinib (R788)],96.7,92.8,97.2,95,96.7,93.6
COc1cc(CCc2cc(NC(=O)c3ccc(N4CC(C)NC(C)C4)cc3)n[nH]2)cc(OC)c1 (configuration not stated),102,101,103,102,98.4,95.6
COc1ccc(F)c(F)c1C(=O)c1cnc(NC2CCN(S(C)(=O)=O)CC2)nc1N,92,53.5,89.4,66.7,90.5,63.3
N#C/C(=C(/N)Sc1ccc(N)cc1)c1ccccc1C(F)(F)F,102,98,90.8,92.8,104,99.2
COc1cc(Nc2c(C#N)cnc3cc(OCCCN4CCN(C)CC4)c(OC)cc23)c(Cl)cc1Cl [Bosutinib (SKI-606)],106,73.1,103,63.3,98.5,83.4
O=c1cc(N2CCOCC2)oc2c(-c3ccccc3)cccc12,110,102,100,97.3,105,105
COc1cc2c(NC3CCN(CC4CCCCC4)CC3)nc(N3CCCN(C(C)C)CC3)nc2cc1OCCCN1CCCCC1,95.3,105,91.4,115,96.3,110
NC(=O)Nc1sc(-c2ccc(F)cc2)cc1C(N)=O,109,92.7,106,102,104,99.5
OCCn1cc(-c2cnc3nnn(Cc4ccc5ncccc5c4)c3n2)cn1,111,107,105,107,99.4,104
CS(=O)(=O)c1ccc(C(=O)Nc2ccc(Cl)c(-c3ccccn3)c2)c(Cl)c1 [Vismodegib (GDC-0449)],106,108,108,113,98.2,103
Cc1ccc([C@@H]2O[C@H](CO)[C@@H](O)[C@H](O)[C@H]2O)cc1Cc1ccc(-c2ccc(F)cc2)s1 [Canagliflozin],93.3,102,104,104,91.9,87.9
CC#CC(=O)N1CCC[C@H]1c1nc(-c2ccc(C(=O)Nc3ccccn3)cc2)c2c(N)nccn12,70,64.8,75.8,72.9,77.4,75.6
Cn1cc(C2=C(c3ccc(Cl)cc3Cl)C(=O)NC2=O)c2ccccc21,105,96.2,105,108,97.8,100
Cc1nc(NC(=O)N2CCC[C@H]2C(N)=O)sc1-c1ccnc(C(C)(C)C(F)(F)F)c1,98.4,78.7,96.2,85,97.7,91
CCNC(=O)c1noc(-c2cc(C(C)C)c(O)cc2O)c1-c1ccc(CN2CCOCC2)cc1,4.68,4.69,21.4,21.1,3.32,3.9
C=C1/C(=C\C=C2/CCC[C@]3(C)[C@@H]([C@H](C)/C=C/[C@H](C)C(C)C)CC[C@@H]23)C[C@@H](O)C[C@@H]1O [Doxercalciferol],104,92.2,101,103,105,98.5
COc1ccc(C2=N[C@H](c3ccc(Cl)cc3)[C@H](c3ccc(Cl)cc3)N2C(=O)N2CCNC(=O)C2)c(OC(C)C)c1 [Nutlin-3b],105,96.6,100,107,102,99.6
Cc1csc(-c2nnc(Nc3ccc(Oc4ncccc4-c4ccnc(N)n4)cc3)c3ccccc23)c1,88,99.7,80.5,78,66.9,61.8
CN1CCN(Cc2ccc(-c3cnc4[nH]cc(-c5ccc6[nH]ccc6c5)c4c3)cc2)CC1,96.6,91.2,97.2,85.4,92.5,101
Cc1cc(C(C)Nc2ccccc2)c2nc(N3CCOCC3)cc(=O)n2c1 (configuration not stated),103,101,105,98.3,102,92.9
Cc1nc(N)sc1-c1ccnc(Nc2ccc(N3CCOCC3)cc2)n1,91.2,103,99.5,103,103,95.8
